Measured values taken from PubChem BioAssay (NCATS).
Results filed as inconclusive are left out. Unless noted, calls follow the shape of the dose curve; as a rule, active = well fitted curve in either direction with a large enough effect (not every such curve was filed as active); inconclusive = small, poorly fitted or top-dose-only effect, or another doubt; inactive = flat fitted curve, though single readings scatter.

Legend:
[1] = AP1 Signaling Pathway (AID 357); conditions: ME-180 AP-1-bla reporter, EGF-induced, beta-lactamase ratio, 5 h; at 17.2 µM (top of the series) unless noted;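 also: ME-180 reporter cells stimulated with EGF at its EC50 level; % is scaled to controls: 0 for no effect and ±100 for the full control effect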
Method in brief: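 Titration-series screen for positive or negative modulators of EC50 EGF-induced signaling in ME-180 cells carrying an AP-1-driven beta-lactamase reporter. After 5 hours at 37 degrees Celsius, CCF4 460nm/530nm emission ratio gave %Activity; AC50 values derived.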

[2] = NFAT Signaling Pathway (AID 444); conditions: Jurkat NFAT-bla M1, carbachol, beta-lactamase ratio, 5 h; at 17.2 µM (top of the series) unless noted;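 also: carbachol stimulus at about its EC50 of 1 µM final; % is scaled to controls: 0 for no effect and ±100 for the full control effect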
Method in brief: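 Jurkat cells with NFAT-driven β-lactamase reporter and co-expressed M1 receptor, stimulated with carbachol (final 1 uM, ~EC50), compound titration, 5 h at 37 °C. CCF4 loaded 1 h at RT; 460/530 nm ratio gave %activity and AC50.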

[3] = Stat Signaling Pathway (AID 446); conditions: ME-180 SIE beta-lactamase reporter, IL-6 stimulated, 5 h; at 17.2 µM (top of the series) unless noted;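 also: ME-180 cervical cancer cells given 40 pM IL-6 alongside compound; SIE-controlled beta-lactamase reporter measured as 460/530 nm FRET emission ratio; % is scaled to controls: 0 for no effect and ±100 for the full control effect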
Method in brief: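 ME-180 cells carrying a SIE-driven beta-lactamase reporter are stimulated with 40 pM IL-6 for 5 h at 37C in the presence of compound. The 460/530 nm FRET substrate ratio is read after 2.5 h at RT. Data are normalised to 300 pM IL-6 and to 125 nM JAK inhibitor controls.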

[4] = molecular target: Glucocorticoid receptor (Homo sapiens) (UniProt P04150); assay: GR-GFP Redistribution (AID 450;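 active = compounds whose dose series gives a full or clear partial fitted curve of increased nuclear translocation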; also: potency is read from the fitted curve at half-maximal effect)
Sequence of Glucocorticoid receptor (Homo sapiens) (P04150 whole entry, looked up): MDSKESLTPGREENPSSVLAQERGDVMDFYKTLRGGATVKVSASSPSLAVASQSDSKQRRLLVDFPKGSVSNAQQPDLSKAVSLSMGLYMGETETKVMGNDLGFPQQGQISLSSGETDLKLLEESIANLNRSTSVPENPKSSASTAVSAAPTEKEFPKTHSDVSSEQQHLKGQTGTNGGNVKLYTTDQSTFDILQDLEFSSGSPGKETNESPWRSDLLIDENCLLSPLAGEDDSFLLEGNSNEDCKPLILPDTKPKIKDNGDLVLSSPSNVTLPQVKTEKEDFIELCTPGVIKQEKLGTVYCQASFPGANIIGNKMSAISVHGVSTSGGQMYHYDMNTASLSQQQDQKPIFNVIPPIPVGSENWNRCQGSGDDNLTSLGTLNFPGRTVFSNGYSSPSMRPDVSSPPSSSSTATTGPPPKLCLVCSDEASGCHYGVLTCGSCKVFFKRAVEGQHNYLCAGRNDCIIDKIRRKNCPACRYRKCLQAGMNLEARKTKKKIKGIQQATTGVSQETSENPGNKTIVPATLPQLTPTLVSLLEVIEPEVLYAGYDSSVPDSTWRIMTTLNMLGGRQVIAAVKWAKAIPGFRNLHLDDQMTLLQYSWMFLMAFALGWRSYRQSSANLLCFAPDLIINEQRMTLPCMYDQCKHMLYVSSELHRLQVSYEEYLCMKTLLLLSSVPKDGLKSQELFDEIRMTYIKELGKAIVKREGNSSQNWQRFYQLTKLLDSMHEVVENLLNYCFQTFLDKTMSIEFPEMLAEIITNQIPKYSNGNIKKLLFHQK

CCOC(=O)c1cnn2c1[nH]c(=O)c1ccccc12
inactive: activity change, negative = inhibition [1] -8.34% | activity change, negative = inhibition [2] 9.32% | activity, negative = inhibition [3] 9.94% | Potency [4] > 20.6 µM

CC1(C)CC(=O)C(CCCN2C(=O)c3ccccc3C2=O)C(=O)C1
inactive: activity change, negative = inhibition [1] 8.1% | activity change, negative = inhibition [2] 2.72% | activity, negative = inhibition [3] 16.7% | Potency [4] > 20.6 µM

Cc1ccc(S(=O)(=O)NC(=O)Nc2ncc3c(n2)CC(c2ccco2)CC3=O)cc1 (stereo not drawn)
inactive: activity change, negative = inhibition [1] -9.62% | activity change, negative = inhibition [2] 7.22% | activity, negative = inhibition [3] -2.33% | Potency [4] > 20.6 µM

O=C1C2ON(c3ccccc3)C(c3cccnc3)C2C(=O)N1c1ccc(Cl)c(Cl)c1 (stereo not drawn)
inactive: activity change, negative = inhibition [1] -4.98% | activity change, negative = inhibition [2] 16% | activity, negative = inhibition [3] -9.39% | Potency [4] > 20.6 µM

CC12CN3CC(=O)N4CC5(C)CN(CC(C)(C4)C5=O)C(=O)CN(C1)CC(C)(C3)C2=O
inactive: activity change, negative = inhibition [1] -1.13% | activity change, negative = inhibition [2] 2.81% | activity, negative = inhibition [3] 0.401% | Potency [4] > 20.6 µM

COc1ccc(C(=O)/C=C/Nc2cccc(C)n2)cc1OC
inactive: activity change, negative = inhibition [1] -16.3% | activity change, negative = inhibition [2] 22.7% | activity, negative = inhibition [3] 0.139% | Potency [4] > 20.6 µM

N#CC1(P(=O)(c2ccccc2)c2ccccc2)CC1
inactive: activity change, negative = inhibition [1] 0.213% | activity change, negative = inhibition [2] -2.17% | activity, negative = inhibition [3] 1.75% | Potency [4] > 20.6 µM

CCOC(=O)CC(=O)CSc1nc(N)c(C#N)c(-c2ccc(F)cc2)c1C#N
inactive: activity change, negative = inhibition [1] -26.2% | activity change, negative = inhibition [2] 7.66% | activity, negative = inhibition [3] -17.8% | Potency [4] > 20.6 µM

COc1cccc(C2C(C(=O)c3cc4ccccc4o3)=C(O)C(=O)N2CCN(C)C)c1OC (stereo not drawn)
inactive: activity change, negative = inhibition [1] 8.36% | activity change, negative = inhibition [2] 1.15% | activity, negative = inhibition [3] -6.68% | Potency [4] > 20.6 µM

CC(NC(=O)NC(N)=O)(C(F)(F)F)C(F)(F)F
inactive: activity change, negative = inhibition [1] 0.637% | activity change, negative = inhibition [2] -0.043% | activity, negative = inhibition [3] -1.84% | Potency [4] > 20.6 µM

COc1ccc(C(=O)NCCCCCC(=O)O)cc1OC
inactive: activity change, negative = inhibition [1] 5.18% | activity change, negative = inhibition [2] -3.46% | activity, negative = inhibition [3] 2.88% | Potency [4] > 20.6 µM

Cc1c(=O)n(OCc2c(F)cccc2F)c2ccccc2[n+]1[O-]
inactive: activity change, negative = inhibition [1] -5.17% | activity change, negative = inhibition [2] -0.573% | activity, negative = inhibition [3] 2.13% | Potency [4] > 20.6 µM

Cc1ccc2[nH]c3c(c2c1)CCCC3C(N)=O (stereo not drawn)
inactive: activity change, negative = inhibition [1] -5.19% | activity change, negative = inhibition [2] -1.59% | activity, negative = inhibition [3] 8.83% | Potency [4] > 20.6 µM

COCc1[nH]nc2c1C(c1ccccc1OC)C(C#N)=C(N)O2 (stereo not drawn)
inactive: activity change, negative = inhibition [1] -14.7% | activity change, negative = inhibition [2] -26.9% | activity, negative = inhibition [3] -17.1% | Potency [4] > 20.6 µM

CCCCOC(=O)CSC1=C(C#N)C(c2ccc3c(c2)OCO3)CC(=O)N1 (stereo not drawn)
inactive: activity change, negative = inhibition [1] -13% | activity change, negative = inhibition [2] 19.6% | activity, negative = inhibition [3] -9.97% | Potency [4] > 20.6 µM

CC(C)N1CCc2c(sc(N)c2C#N)C1
inactive: activity change, negative = inhibition [1] 5.12% | activity change, negative = inhibition [2] -22.4% | activity, negative = inhibition [3] -5% | Potency [4] > 20.6 µM

COC(=O)c1sc(NC(=O)C(C)C)c(C(=O)OC)c1C
inactive: activity change, negative = inhibition [1] -5.18% | activity change, negative = inhibition [2] -9.07% | activity, negative = inhibition [3] 1.94% | Potency [4] > 20.6 µM
